Bioassay records from PubChem.
Rows were chosen to be rich in hits. Some 3.4% of all compounds tested hit in one or more screens of this group.
TEAD-YAP inh = TEAD-YAP interaction inhibition | 640,000 compounds, 1.4% hits | inhibition, % at 9.12 µM | HEK-TIYL cells, TEAD-Gal4/YAP UAS-luciferase luminescence; in the data active = inhibition above about 32%
MITF primary = human MITF inhibition, primary screen; 650,000 compounds, 0.91% hits; O75030; inhibition, % at 2.6 µM; AlphaScreen MITF homodimerization, bead proximity signal; in the data active = inhibition above about 50%
GPR151 activ = human GPR151 activation; Q8TDV0; PathHunter beta-arrestin GPR151 cells, luminescence; activation, % at 11.2 µM; 650,000 compounds, 1% hits; AID 1508602; in the data active = activation above about 4.9%
Target sequence (Q8TDV0 whole entry, looked up): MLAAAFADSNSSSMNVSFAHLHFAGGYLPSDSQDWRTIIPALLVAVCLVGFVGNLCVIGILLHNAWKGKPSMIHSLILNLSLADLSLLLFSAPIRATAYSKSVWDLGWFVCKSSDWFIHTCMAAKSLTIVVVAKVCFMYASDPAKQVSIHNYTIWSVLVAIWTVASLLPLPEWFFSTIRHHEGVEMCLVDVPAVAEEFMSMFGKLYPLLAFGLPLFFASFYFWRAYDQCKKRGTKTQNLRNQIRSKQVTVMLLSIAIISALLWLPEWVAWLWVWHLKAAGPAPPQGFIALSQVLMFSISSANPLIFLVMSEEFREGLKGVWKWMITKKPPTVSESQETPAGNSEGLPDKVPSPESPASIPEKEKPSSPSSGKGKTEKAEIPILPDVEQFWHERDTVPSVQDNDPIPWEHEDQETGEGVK
FBW7 act = activators of human E3 ligase FBW7; AlphaScreen FBW7–phospho-cyclin E peptide binding, activator screen; normalized activity (activation), % at 26.1 µM; AID 1259310; 650,000 compounds, 0.13% hits; Q969H0; in the data active = normalized activity above about 1.9%;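 note: purified mutant Fbw7 with reduced substrate affinity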
Large screens that a line does not name were inactive.

Cc1ccc(S(=O)(=O)N2CCCC2CNC(=O)C(=O)NCCO)cc1 (centres undefined)	none
COc1cc(OC)cc(C(=O)Nc2cc(C(=O)N(C)Cc3ccccc3)ccc2N2CC3CC(C2)c2cccc(=O)n2C3)c1 (centres undefined)	none
CC(C)OC(=O)c1c(NC(=O)c2cccc(Cl)c2)sc2c1CCCC2	none
O=C(N/N=C/c1cc2c3c(c1O)CCCN3CCC2)c1ccncc1	TEAD-YAP inh 75, MITF primary 66
O=C1N[C@@H](COCc2ccccc2)C(=O)N2CCN(C(=O)OCc3ccccc3)C[C@H]12	none
Oc1ccc(-c2cn3c(n2)SCC3)cc1O	MITF primary 65
CCOC(=O)c1c(Cl)nc(Cl)c(Cl)c1Nc1cccc(C)c1	none
O=C(O)Cc1c(-c2ccccc2)c2cc(Br)ccc2[nH]c1=O	none
Cc1ccc(-n2ncc3c(N4CCOCC4)ncnc32)c(C)c1	TEAD-YAP inh 58.2
c1ccc(-n2cnc3c(Nc4ccc5c(c4)OCO5)nc(Nc4ccc(-n5ccnc5)cc4)nc32)cc1	TEAD-YAP inh 43
Cc1ccccc1NC(=O)NCCN1CCCC1	none
O=C(O)CC1S/C(=N/N=C/c2cccc([N+](=O)[O-])c2O)NC1=O (centres undefined)	MITF primary 91
COc1ccc(CC(=O)NCc2ccc(C)cc2)cc1	none
COC(=O)c1ccc2c(=O)n(CCCCCC(=O)NCCC(C)C)c(=O)[nH]c2c1	none
C/C(=N/NC(=O)c1n[nH]c2c1CCC2)c1cccc(O)c1	TEAD-YAP inh 40
Cc1cc(C)n(CCNC2CCN(c3cccc(NC(=O)C4CC4)c3)CC2)n1	none
Nc1ccc(-c2nc3cc4ccccc4cc3[nH]2)cc1	TEAD-YAP inh 35
CS(=O)(=O)C1=NSC2=NC(=O)/C(=C\c3ccc(SCc4ccco4)o3)C(=N)N21	MITF primary 72
Cc1nc(-c2cncc(-c3cccs3)c2)cc(N2CCC(O)CC2)n1	none
c1coc(-c2ncc3ccccn23)c1	none
COc1cccc(Cn2c(NCc3ccco3)nc3c2c(=O)n(C)c(=O)n3C)c1	TEAD-YAP inh 40
Cc1sc(NC(=O)CC(c2ccccc2)c2ccccc2)c(C(N)=O)c1C	TEAD-YAP inh 40.2
Cc1cc(C)nc(/N=C(\N)Nc2ccc(Oc3ccccc3)cc2)n1	TEAD-YAP inh 32
CCOc1cc(/C=C2\SC(=O)N(C)C2=O)ccc1OC(C)C(=O)O (centres undefined)	none
CC1(C)Cc2c(c(=S)nc(-c3ccccc3)n2Cc2ccccc2)CO1	none
C=CCc1cccc(Cl)c1OCCCN1CCN(C)CC1	none
COc1ccc(CNC(=O)Cc2nn(C)c(=O)c3ccccc23)cc1	TEAD-YAP inh 38
O=[N+]([O-])c1ccc(/C=C/c2ccc(O)cc2)cc1	TEAD-YAP inh 49
Cc1ccc(C(C)C)c(OCCOCCN2CCNCC2)c1	none
O=C1NC(c2ccccc2)=N/C1=C/c1ccccc1	none
O=C(Nc1cnn(-c2ccc(C(=O)NC3CCc4ccccc43)cc2)c1)c1ccoc1 (centres undefined)	TEAD-YAP inh 56
COc1ccc(N2C(=O)/C(=C/c3ccc(OCC(=O)O)cc3)NC2=S)cc1	none
O=C(NC1CCCC1)c1cc(-c2cccc(O)c2)on1	TEAD-YAP inh 70
CN(C)c1ccc(C(=NO)c2ccc(N(C)C)cc2)cc1	none
COc1ccccc1N1CCN(c2ncnc3c2cnn3-c2ccc(C)cc2C)CC1	TEAD-YAP inh 58
O=[N+]([O-])c1ccc(OCCCCn2cncn2)cc1	none
CSc1cccc(CN2CCCC(CNC(=O)c3cccs3)C2)c1 (centres undefined)	none
CC(C)N(Cc1nc(-c2ccccc2)no1)C(=O)CCN1C(=O)c2ccccc2C1=O	none
CCSC1=NSC2=NC(=O)/C(=C\c3ccc(Br)o3)C(=N)N12	MITF primary 83
Cc1ccc(NC(=O)Cn2nnc(-c3ccccc3NC(=O)c3cccs3)n2)cc1	TEAD-YAP inh 54
CCCOC(=O)c1[nH]c2c(c1C)C(=O)CC(c1ccco1)C2 (centres undefined)	TEAD-YAP inh 56
CCCc1cc(-c2onc(C)c2-c2ccc3c(c2)OCCCO3)c(O)cc1OC	none
Cc1ccc(C(=O)NCCc2ccccc2)cc1	TEAD-YAP inh 82
COc1cc(C(=O)O)c(-n2c(C)ccc2C)cc1OC	MITF primary 72
Oc1ccc(CCNc2nc(Nc3ncccn3)nc3c2ncn3-c2ccccc2)cc1	none
CCN(CC)C(=O)c1c(COC)n(CC2CCCCC2)c(C)cc1=O	none
COc1cc(S(=O)(=O)N2CCCc3ccccc32)ccc1Cl	TEAD-YAP inh 58
O=C(c1cccc(F)c1)N1CCN(Cc2ccccn2)CC1	none
COCC1CCCCN1C(=O)c1cc(COc2ccc3ncccc3c2)on1 (centres undefined)	TEAD-YAP inh 42
Cc1cccc(CN2CCN(C3CCCCCC3)CC2)c1	none
Cc1cc(Nc2ccccc2C)nc(-n2nc(C)cc2C)n1	TEAD-YAP inh 70
c1ccc2nc(-c3nc4ccccc4o3)ccc2c1	TEAD-YAP inh 77
CSc1ccc(CN2CCN(S(=O)(=O)c3ccc4ccccc4c3)CC2)cc1	none
Cc1ccc(Nc2nc(N)c3ccccc3n2)cc1Cl	TEAD-YAP inh 35
COc1cccc(C(=O)NNC(=O)Cc2ccc(-c3ccccc3)cc2)c1	TEAD-YAP inh 62
CC[n+]1cccc2ccc3cccnc3c21	none
CCc1ccccc1NC(=O)CSc1nnc(CN2CCOCC2)n1C	none
Nc1cc[n+](CC(=O)c2ccc3c(c2)OCCO3)cc1	TEAD-YAP inh 49.3
NC(=O)NN1C(=O)/C(=C/c2ccco2)SC1=S	MITF primary 69
COc1ccc(CN2CCC3(CC2)CC3C(=O)NCCc2ccccc2OC)cc1O (centres undefined)	none
COc1ccc(-c2cc(-c3c(O)ccc4ccccc34)[nH]n2)cc1	TEAD-YAP inh 89
CCOc1cc(C#N)c(NC(=O)c2cccnc2)cc1OCC	TEAD-YAP inh 55
Cc1ccc(-c2ncn(-c3ccc(Nc4nccc(-c5cccc(-n6cncn6)c5)n4)cc3)n2)cn1	none
Cc1ccc2nc(=S)n(C(=O)c3ccccc3F)n2c1	TEAD-YAP inh 62
CCN(CC)CCCNCC(=O)Nc1cc(C)on1	none
COc1ccc2c(c1)N(C)/C(=C1/SC(=Nc3c(C)n[nH]c3C)N(C)C1=O)S2	none
COc1ccc(C)cc1NC(=O)CNC(=O)c1nn(-c2ccc(OC)c(OC)c2)c(=O)c2ccccc12	TEAD-YAP inh 35
O=[N+]([O-])c1ccc(Oc2ccc(S(=O)(=O)Nc3ccc4c(c3)OCCO4)cc2)cc1	TEAD-YAP inh 43
CCOC(=O)c1c(NC(=O)CSc2nnc(CNC(=O)c3ccc(C)c([N+](=O)[O-])c3)n2Cc2ccccc2)sc2c1CCC2	none
COc1ccc(Br)cc1C1CC(=O)c2c(ccc3ccccc23)N1 (centres undefined)	TEAD-YAP inh 37
CCCc1ccc(-c2ccc(C(=O)Nc3nc4ccccc4s3)cc2)nc1	none
COc1ccc(CC(=O)NCc2ccsc2)cc1	TEAD-YAP inh 35
